Measurements: PubChem BioAssay (NCI)
“And” between values parts separate entries of the source, which are not always exact repeats. Identical values can stand only once. Compounds without any hit were thinned out: in the full panel of roughly 83,000, 20% have a hit.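 Single-dose data. Exposure time 48 hours. Values below 10 considered active.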 The source made the active and inactive calls.

These molecules were tested on COLO 205 colon (assay: NCI-60 one-dose screen, 48 h (100 = growth as untreated, 0 = no growth, -100 = all killed)). Settings: 10 µM.
Procedure: Cells are grown in 96 well plates and exposed to the test compound for 48 hours. Compounds are tested at a single concentration, which is 10^-5 M for most compounds. The reported endpoint is percent growth (GI% or GIPRCNT), where numbers from 0 - 100% represent growth inhibition, and numbers from -100% - 0 represent cell death. For example, a value of 40 represents 60% growth inhibition. A value of 0 means no net growth occurred over the course of the experiment. A value of -40 indicates 40% of cells at the beginning of the experiment died by the end of the experiment. A value of -100 means all cells are dead at the end of the experiment.
NCI-60 Human Tumor Cell Lines Screen was performed using the standard one-dose NCI protocol, which is described in more detail at https://dtp.cancer.gov/discovery_development/nci-60/default.htm.
Compounds with GIPRCNT values below 10 were considered active. Activity score was based on GIPRCNT using the following formula: […]
Score is 0 for GIPRCNT values of 100 or above, 50 for GIPRCNT values of 0, and 100 for GIPRCNT values of -100.
In the case of COc1ccc(/C=C\[N+](=O)[O-])cc1OC, the growth is reported as 76.5% (inactive) and 64.5% (inactive).
With O=C(O)c1cc(Cc2ccc(O)c(C(=O)O)c2)ccc1O (tested in a mixture with another compound) the growth was 42.4% (inactive).
With C/C(=C\c1ccc(Cl)c(Cl)c1)[N+](=O)[O-] the growth was -57.9% (active) and 101% (inactive).
With Cc1cc(C)c(C[N+](C)(C)C)c(C)c1C the growth was 0.186% (active).
NC(=O)c1cc([N+](=O)[O-])c(Cl)c([N+](=O)[O-])c1 was tested, and the growth was -71.1% (active).
In the case of CCOP(=O)(OCC)/C(C#N)=C/c1ccc(Br)cc1, the growth is reported as 109% (inactive).
CC[C@@H](C)[C@@H]1NC(=O)C(NC(=O)C(CC(C)C)N(C)C(=O)C2CCCN2C(=O)C(C)O)C(C)OC(=O)C(Cc2ccc(OC)cc2)N(C)C(=O)C2CCCN2C(=O)C(CC(C)C)NC(=O)C(C)C(=O)C(C(C)C)OC(=O)C[C@H]1O (stereo not given in full) was tested, and the growth was -69.5% (active).
For COc1cc(/C=C(/C)[N+](=O)[O-])ccc1O, the growth was 60.8% (inactive) and 47.9% (inactive).
In the case of COc1ccc(/C=C(\C)[N+](=O)[O-])cc1OC, the growth is reported as -80.5% (active).
In the case of O=S(=O)(F)c1ccc(Cl)cc1, the growth is reported as 107% (inactive).
For CC1CCC2(OC1)OC1C(O)C3C4CCC5CC(OC6OC(CO)C(OC7OC(CO)C(O)C(OC8OCC(O)C(O)C8O)C7OC7OC(CO)C(O)C(OC8OC(CO)C(O)C(O)C8O)C7O)C(O)C6O)C(O)CC5(C)C4CCC3(C)C1C2C (stereo not given), the growth was 22.7% (inactive).
With Cc1ccc(C(=O)C2C(c3ccccc3)N2C2CCCCC2)cc1 (stereo not given) the growth was 126% (inactive) and 110% (inactive).
With O=C1C=Cc2ccccc2C1=O the growth was 117% (inactive).
For Cn1c(O)c(N=O)c(=O)n(C)c1=O, the growth was 110% (inactive) and 111% (inactive).
In the case of COC(=O)C1C(O)C(C)C(O)C(C)/C=C\C=C(C)C(=O)Nc2c(C)c(OC(C)=O)c3c(c2O)C(=O)C(C)=C2OCOC(=C23)C(C)=CC(C)(O)C(O)C(C)C1O (stereo not given), the growth is reported as 94.7% (inactive).
With COC1CC2C=C(C)/C=C/C=C/C(=O)NC(c3ccccc3)C/C=C/CCC(O)CC(=O)C2=C1O (stereo not given) the growth was -79.1% (active).
O=C1C(=O)c2ccccc2-c2ccccc21 was tested, and the growth was -63.5% (active).
For COc1cc(/C=C\[N+](=O)[O-])ccc1O, the growth was 73.6% (inactive) and 104% (inactive).
With COc1cc2c(c(OC)c1OC)-c1ccc(O)c(=O)cc1[C@@H](NC(C)=O)CC2 the growth was 72.6% (inactive).
For C[C@]12CC[C@H]3[C@@H](CCC4=CC(=O)CC[C@@H]43)[C@@H]1CC[C@@H]2OC(=O)N(CCCl)N=O, the growth was 58.8% (inactive).
For [Cl][Hg][c]1ccc(Cl)s1, the growth was -81.2% (active).
In the case of [Cl][Hg][c]1ccc2ccccc2c1, the growth is reported as -87.4% (active).
In the case of NC(=O)c1cc([N+](=O)[O-])c(Cl)c([N+](=O)[O-])c1Cl, the growth is reported as -54.1% (active).
In the case of CCCCCCCC[N+]12CN3CN(CN(C3)C1)C2, the growth is reported as 104% (inactive).
With COC(C(=O)C(O)C(C)O)C1Cc2cc3cc(OC4CC(OC(C)=O)C(OC5CC(O)C(OC)C(C)O5)C(C)O4)cc(O)c3c(O)c2C(=O)C1OC1CC(OC2CC(OC3CC(C)(O)C(OC(=O)C(C)C)C(C)O3)C(O)C(C)O2)C(O)C(C)O1 (stereo not given) the growth was -83.5% (active).
For COc1cc2c(cc1OC)C13CCN4CC5=CCOC6CC(=O)N2C1C6C5CC43 (stereo not given), the growth was 95.8% (inactive) and 89% (inactive).
With O=C(CCl)Nc1ccc(Cl)cc1 the growth was 52.3% (inactive).
For CS(=N)(=O)CCC(N)C(=O)O (stereo not given), the growth was 122% (inactive).
In the case of S=C=NCCc1ccccc1, the growth is reported as 63.1% (inactive).
For NNc1ccccc1, the growth was 85.4% (inactive).
COc1ccccc1[As]=[As]c1ccccc1OC (stereo not given) was tested, and the growth was -93.1% (active).
In the case of C#CC1(O)CCC(C(C)(C)C)CC1 (stereo not given), the growth is reported as 114% (inactive).
With O=[N+]([O-])c1ccc(Br)c([N+](=O)[O-])c1 the growth was 0.504% (active).
CC(C)C1(NC(=O)C2CC3c4cccc5[nH]cc(c45)CC3N(C)C2)OC2(O)C3CCCN3C(=O)C(Cc3ccccc3)N2C1=O (stereo not given) was tested, and the growth was 106% (inactive).
In the case of O=[P+](O)c1ccccc1, the growth is reported as 112% (inactive).
For O=C(CBr)Nc1ccc(Cl)cc1, the growth was -3.53% (active).
COc1cc(/C=C/[N+](=O)[O-])cc(OC)c1OC was tested, and the growth was -53.4% (active).
Cc1cc(C(C)(C)c2ccc(O)c(C)c2)ccc1O was tested, and the growth was 100% (inactive).
In the case of COc1cc([C@@H]2c3cc4c(c(O)c3C[C@H]3COC(=O)[C@@H]32)OCO4)cc(OC)c1OC, the growth is reported as -69.5% (active).
O=C1CCC(=O)N1SC(Cl)(Cl)Cl was tested, and the growth was 112% (inactive).
